Test results as given in PubChem BioAssay.

Assay: binders from COS7 lysate, DM2A8 probe, primary screen, torsin A project, cell lysate, small-molecule microarray, fluorescence 635/667 (AID 1065)
Conditions: higher = more signal, COS7 lysate expressing mutant human TOR1A
With `O=c1n(-c2ccccc2)c(=O)n2n1CC(COc1ccccc1)=C([C@H](O)CCc1ccccc1)[C@@H]2CO` the composite z-score was -0.0765.
`COc1ccc([Si](C)(C)[C@@H]2[C@@H](CC(=O)N3Cc4ccccc4C[C@H]3CO)O[C@]3(C(=O)N(Cc4cccc(N5C(=O)c6cccc7cccc5c67)c4)c4ccccc43)[C@H]2C)cc1` showed a composite z-score of 0.822.
With `CN(C)C(=O)[C@]1(CCS(=O)(=O)c2ccccc2)N=C(c2ccc(OCCCO)cc2)O[C@@H]1c1ccccc1N=[N+]=[N-]` the composite z-score was 1.13.
With `COC(=O)[C@@]1(Cc2ccc(OC)cc2)[C@H]2c3cc(C(=O)N4CCCC4)n(Cc4c(-c5ccccc5)noc4C)c3C[C@H]2CN1C(=O)c1ccccc1` the composite z-score was 0.245.
Work on `O=C1O[C@H](c2ccccc2)[C@H](c2ccccc2)N2[C@H]1[C@@H](C(=O)O)[C@]1(C(=O)Nc3ccc(C#CC4=CCCCC4)cc31)[C@H]2c1ccc(O)cc1` yielded a composite z-score of -0.208.
For `COc1cc2c(cc1OC)CN(C(=O)[C@@H]1[C@H]3C(=O)O[C@H](c4ccccc4)[C@H](c4ccccc4)N3[C@H](c3ccc(OCCO)cc3)[C@@]13C(=O)Nc1ccccc13)CC2`, the composite z-score was 0.562.
`COC(=O)[C@@]1(Cc2ccccc2)[C@H]2c3cc(C(=O)N(C)C)n(CCN4CNCC4=O)c3C[C@H]2CN1C(=O)c1ccccc1` showed a composite z-score of 1.89.
`CN(C)c1ccc(C(O)C2C=CC3C(=O)N(c4ccccc4)C(=O)C3N2Nc2ccc([N+](=O)[O-])cc2)cc1` (stereo unspecified) showed a composite z-score of 0.456.
With `C=C(C)c1cc2c(c(CCCCCC)n1)[Si](C(C)C)(C(C)C)OC2` the composite z-score was -1.42.
For `O=C1O[C@@H](c2ccccc2)[C@@H](c2ccccc2)N2[C@@H](c3ccc(O)cc3)[C@]3(C(=O)Nc4ccc(C#CC5(O)CCCCCC5)cc43)[C@@H](C(=O)NC[C@H](O)c3ccccc3)[C@H]12`, the composite z-score was -0.363.
For `COCCCNC(=O)[C@@]1(Cc2ccccc2N=[N+]=[N-])N=C(c2ccc(OCCCO)cc2)O[C@H]1c1ccccc1`, the composite z-score was 2.55.
`O=C1O[C@H](c2ccccc2)[C@H](c2ccccc2)N2[C@H]1[C@@H](C(=O)Nc1nc3ccccc3s1)[C@]1(C(=O)Nc3ccc(C#CCCO)cc31)[C@H]2c1ccc(O)cc1` showed a composite z-score of 0.931.
`COC(=O)[C@@]1(Cc2ccccc2)[C@H]2c3cc(C(=O)N(C)C)n(CCc4ccc(O)c(OC)c4)c3C[C@H]2CN1C(=O)c1ccccc1` gave a composite z-score of 0.283.
Work on `O=C1OCC=C[C@H]2OC34C=CCN(c5ccc(Cl)cc5)C(=O)[C@H]3N(CCO)C(=O)[C@@H]4[C@@H]12` (stereo partly specified) yielded a composite z-score of -0.515.
In the case of `CC(C)Cc1ccc(CN2CC[C@@H](NC(=O)Nc3ccccc3)C2)cc1`, the composite z-score is reported as -0.0461.
With `C=CCC(OC(C)=O)[C@@H]1[C@@H](N(Cc2cc3ccccc3o2)C(=O)c2ccc(-c3ccccc3)cc2)c2cc(OCCCO)ccc2N1C(=O)c1ccc2ccccc2c1` (stereo partly specified) the composite z-score was -0.262.
Work on `Cc1ccc(S[C@]2(C(=O)O)CC(=O)N(Cc3ccccc3Cl)[C@@H]2c2ccc(CO)cc2I)cc1` yielded a composite z-score of 0.39.
Compound `COCCCNC(=O)[C@@]1(Sc2ccc(C)cc2)CC(=O)N(C2CCCCC2)[C@@H]1c1ccc(CO)cc1` has a composite z-score of -0.596.
Work on `COCC1=C2[C@@H](CCc3ccccc3)OB(O)C[C@@H]2[C@@H]2C(=O)C=CC(=O)[C@@H]2C1` yielded a composite z-score of 0.42.
In the case of `COc1ccc([Si](C)(C)[C@@H]2[C@@H](CCn3cc([C@H](O)c4ccccc4)nn3)O[C@]3(C(=O)N(Cc4ccc(N5CCC5=O)cc4)c4ccccc43)[C@H]2C)cc1`, the composite z-score is reported as -0.163.
`CCOc1cc(C(O)C2C=CC3C(=O)N(C)C(=O)C3N2Nc2ccccc2)ccc1O` (stereo unspecified) showed a composite z-score of 0.101.
`C=C(C(=O)CC[C@@H](OC(C)=O)c1ccc(CO)o1)C(C)C` gave a composite z-score of -0.0472.
In the case of `CC(=O)NCCCC[C@@H]1NC(=O)[C@@H]2C[C@H](C(=O)NCCCC[N+](C)(C)C)[C@H](c3ccc(O)cc3)N2C1=O`, the composite z-score is reported as 1.74.
Compound `CCOC(=O)C1CCCCN1` (stereo unspecified) has a composite z-score of 0.0953.
In the case of `C=CCOC(=O)[C@H]1[C@@H]2C(=O)O[C@@H](c3ccccc3)[C@@H](c3ccccc3)N2[C@@H](c2ccc(OCCOC(=O)[C@@H]3C[C@@H]4C(=O)N[C@@H](CCCCN(C)C)C(=O)N4[C@@H]3c3ccc(O)cc3)cc2)[C@]12C(=O)Nc1ccccc12`, the composite z-score is reported as 0.639.
Work on `CCCC[C@@H]1C[C@H]1[C@@H](NC(=O)c1cccs1)c1ccc(C(F)(F)F)cc1` yielded a composite z-score of -0.0988.
